Where a chain is given by its changes, count along the chain named. The full ranking holds about 5,800 sequences; the median of “enrichment r” is about 0.68, and the highest 2% start at about 11. The sample as a whole holds a higher share of the highest values than the screen did.
T1: UNK ZnF1-6 (called full-length) (human, UniProt Q9C0B0 30-357)
T1 sequence: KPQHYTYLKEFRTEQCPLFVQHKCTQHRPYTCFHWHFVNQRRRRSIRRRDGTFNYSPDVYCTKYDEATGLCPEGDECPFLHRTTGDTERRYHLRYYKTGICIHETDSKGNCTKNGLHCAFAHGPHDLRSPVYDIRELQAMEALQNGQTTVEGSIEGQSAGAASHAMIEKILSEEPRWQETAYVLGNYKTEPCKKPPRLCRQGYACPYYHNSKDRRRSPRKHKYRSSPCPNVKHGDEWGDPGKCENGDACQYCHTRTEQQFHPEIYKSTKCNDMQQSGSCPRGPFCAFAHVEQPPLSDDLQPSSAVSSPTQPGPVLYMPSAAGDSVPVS

B1: chr10:62095068:62095169:+|3pUTR|ENSG00000150347|msi1|FALSE|unique (ssRNA)
RNA: GGGAGUUCUACAGUCCGACGAUCCCAUUUGCUUCAAUUAAUUAUUUACCUUCCUGUGGAAUAAUAUAUAUAUAUAUAUUUAAUAGAACCAUAGAUAGACUAGUAGAAUUUAGAUUAUAAAUGUGUGAGUGCAGAUUAUCCUGCCAACAGAGGAUUGAGCAUCA
B2: chr6:142752714:142752806:-|3pUTR|ENSG00000010818|msi1_unk|total|mutant (ssRNA)
RNA: GGGAGUUCUACAGUCCGACGAUCUUUUCUUUACUUUGCUUAUAUUCUUAUAAGCAUUUUUCCGCAGUAAUUUGUACAUAUUUCCGAAUUUGUGUAUCUGCUUUGUAAUAAAUGUAAUUUCUUUCCUUUUUUGGACACUUGGAUCAACAGAGGAUUGAGCAUCA
B3: chr6:133987709:133987810:+|3pUTR|ENSG00000028839|unk|FALSE|unique (ssRNA)
RNA: GGGAGUUCUACAGUCCGACGAUCAAUAACAAAUAGGAAUUUUUUUUCUUGCAGAUUAGAAAUAAAAACGUGUAUAUAAACUCUAGGGAACCAGACUAGAAGUUUAUAGAUAAAGGAUAAUGUUUUAUGUUGCUAAUUUAAUAUCAACAGAGGAUUGAGCAUCA
B4: chr10:110135209:110135310:+|3pUTR|ENSG00000148700|msi1|FALSE|bound_elsewhere (ssRNA)
RNA: GGGAGUUCUACAGUCCGACGAUCCUCUCUAUUGGAAGAUUUUUUUAAUGUUCUACAUCAUUUAUGUUGUAUUACAAUGUAUGUAGAAAUAGUAACCUGUGAACUAUGCUUUUCCAUAACUUUUUAAAAAUAUAUAUAUCUAAACAACAGAGGAUUGAGCAUCA
B5: chr21:34788506:34788607:-|3pUTR|ENSG00000159216|msi1|FALSE|unique (ssRNA)
RNA: GGGAGUUCUACAGUCCGACGAUCUUGUUAAUGCCUAUAACUUUUUUUCAAUUUUUUUGUGUGUGUUUCUAAGGACUUUUUCUUAGGUUUGCUAAAUACUGUAGGGAAAAAAAUGCUUCUUUCUACUUUGUUUAUUUUAGACUUCAACAGAGGAUUGAGCAUCA
B6: chr9:123379744:123379845:-|3pUTR|ENSG00000119522|msi1|total|mutant (ssRNA)
RNA: GGGAGUUCUACAGUCCGACGAUCGUGUUUCAGCACCGAUUCCAGUUUCGCACCCUGGGCAGACCCCCAGGCCCCAUCCGGGACCGGGCAGAGGAGGUGCUGGCGGCCCCAGGGAAGGAGGGUGUGUACCCCAAGGCCCCCUGGCAACAGAGGAUUGAGCAUCA
B7: chr3:98797553:98797658:-|3pUTR|ENSG00000057019|msi1|total|mutant (ssRNA)
RNA: GGGAGUUCUACAGUCCGACGAUCAUUUCAUUCAUUGAAGAAUCAAUACAUAUUUUGUUUCAAAAUGUUUGAAACAAAAGACACCGAUGGCCGACUUUUAUUAAAACAUAUAUGGAUGUGGAAAGCACAUAUAUUAAUGCAGUCCAACAGAGGAUUGAGCAUCA
B8: chr15:52550718:52550819:-|3pUTR|ENSG00000128989|msi1|FALSE|unique (ssRNA)
RNA: GGGAGUUCUACAGUCCGACGAUCUUUAUAUAAACUUUUUAAAUGUAGAAACUUUUUACUUCCACACUCAGUUUUGGAGACCCUAGAAUAAAAGGCUUCAAUACUCUGCAUUCCAUGCCCUCUGCCACCUGCUUUUUUUUCCCCCAACAGAGGAUUGAGCAUCA
B9: chrX:100674576:100674677:+|3pUTR|ENSG00000102359|msi1|FALSE|bound_elsewhere (ssRNA)
RNA: GGGAGUUCUACAGUCCGACGAUCUUGCAAUCCACACCAAAUCAAUCUUUGAAAACAUUCCUCCAUUCGGUUCAUACAUACAGUAGAAACCACUGUGGCUGCCCUUAAUCCAGUGUGCUUAUAGGAAAUCAGUUAGCAGCUGACCAACAGAGGAUUGAGCAUCA
B10: chr7:7607225:7607326:+|3pUTR|ENSG00000164654|msi1|total|mutant (ssRNA)
RNA: GGGAGUUCUACAGUCCGACGAUCUUUGAGUGAUUUUGAUAUGCUUCACAGAGACAAAUGCUGCCAAAAUAAACAUCGAAGUACCGACAUGAGUUCUGUUCAGCAGGUUGAAAAGUCUGAUUCCGAAAAACUUUCUAAGUUUUGCAACAGAGGAUUGAGCAUCA
B11: chr3:129431351:129431457:-|3pUTR|ENSG00000129071|unk|FALSE|unique (ssRNA)
RNA: GGGAGUUCUACAGUCCGACGAUCACUUCAAAAAAGCUUAAUUAAGUACAACCAACCACCUUUCCAGCCAUAGAGAUUUUAAUUAGCCCAACUAGAAGCCUAGUGUGUGUGCUUUCUUAAUGUGUGUGCCAAUGGUGGAUCUUUCAACAGAGGAUUGAGCAUCA
B12: chr5:154817497:154817598:+|3pUTR|ENSG00000155506|msi1_unk|FALSE|overlapping (ssRNA)
RNA: GGGAGUUCUACAGUCCGACGAUCUUAUUGAGAGUAUCUGCUUUCCAGGCUGAAGUGAUUCAUUCAUUAUUCUAGUCCUGCUUUAGUCCUUUGUAAUUUGUGGUAAUUAUGCUUUUCUUUUUAAUACAAAAAAAUGUAUAAAAACAACAGAGGAUUGAGCAUCA
B13: chr14:44928120:44928223:-|3pUTR|ENSG00000179454|unk|total|mutant (ssRNA)
RNA: GGGAGUUCUACAGUCCGACGAUCCCGUACAGCAGGCCUCCCAGUGCUGAUGUAAAUAUUUGAGCAGUGUUCCGUACCAUUCUCCGUGCAUAUUAAUUUUUUUAUAUAUCCUUAUAAUUUCCGUUUUUUAAGAUCUUUGCUUUUCAACAGAGGAUUGAGCAUCA
B14: chr14:44928120:44928223:-|3pUTR|ENSG00000179454|unk|FALSE|unique (ssRNA)
RNA: B13 RNA with C24U, C25A, C71U, C72A, C83U, C84A, C120U, C121A
B15: chr12:54238554:54238587:-|3pUTR|ENSG00000094916|msi1_unk|FALSE|overlapping (ssRNA)
RNA: GGGAGUUCUACAGUCCGACGAUCGGGAGCACCCAUUUUAAACCUGGAGAGAACCAUGAUGUUUUCUUCUUCAAAUAACAAUCUAGUUUUUUUUCCCCCAGUACUAAAAUUGUAUUGUCUUUCAGACAAUAUAAUUUUUAUUUACAACAGAGGAUUGAGCAUCA
B16: chr10:73916565:73916770:+|3pUTR|ENSG00000122861|msi1|total|mutant (ssRNA)
RNA: GGGAGUUCUACAGUCCGACGAUCCUGGUUGUCAUUUUUGCAGCCGAGUCAUCUCCAUCAGCUGUAAGAAGAGACUGGGAAGACCGGCUCUGCACAGAUGGAUUUGCCUGUGCCACCCACCAGGGCGAACGACAACCGCUUUACCAACAGAGGAUUGAGCAUCA
B17: chr10:72012227:72012328:+|3pUTR|ENSG00000122863|msi1|total|mutant (ssRNA)
RNA: GGGAGUUCUACAGUCCGACGAUCCAAUGGAAGGAGCUUCAGCAGGAGGUCCUUCCCAGAAGGUUGAUUCUUGGCCUGGGUGGCCGAGGAGAUAUCCUGACCCUAAAGUCUUCCAGCCCCGGGUCAUCCUCUCCUAUACCCGGGCAACAGAGGAUUGAGCAUCA
B18: chr1:18907414:18907603:-|3pUTR|ENSG00000169991|msi1|total|mutant (ssRNA)
RNA: GGGAGUUCUACAGUCCGACGAUCCCUUGAUUUCCCUGAUAACUUGAUGUUCUUCCCUCCCUCGCCAGCCAACAACCGAGGCUCCGAGAUCUGUAAUUUCUCUGUGAGAAAGUCUGAAGGGGCCAGGCCUGGUCUCUGCUCCCUCAACAGAGGAUUGAGCAUCA
B19: chr1:42176760:42176861:-|3pUTR|ENSG00000198815|msi1|total|mutant (ssRNA)
RNA: GGGAGUUCUACAGUCCGACGAUCGUCGCUCAGAUGUCCUUUGAAGUGGGAGGGAAUCAAUCCGGGGAUAAUUUCAAAUGGAACCGAGUAUUUUGAUAUUGUUCAUUCAGAGGGUGAUGUGUACAUAUCUAUAUUGUAUAUAUGCAACAGAGGAUUGAGCAUCA

Biological target: T1, UNK ZnF1-6 (called full-length)
Test: nsRBNS (natural sequence RNA bind-n-seq); RBNS binding buffer (assumed for nsRBNS): 25 mM Tris pH 7.5, 150 mM KCl, 3 mM MgCl2, 0.01% Triton X-100, 500 ug/ml BSA, 20 U/ml SUPERase-In, 4 C; UNK is unkempt and MSI1 is Musashi-1; names of the RNAs are library labels; protein concentration not given here; high values mean tight binding

Binder | binding signal
B1 | 15.6 enrichment R
B2 | 0.576 enrichment R
B3 | 2.44 enrichment R
B4 | 7.46 enrichment R
B5 | 2.15 enrichment R
B6 | 0.59 enrichment R
B7 | 0.53 enrichment R
B8 | 3.77 enrichment R
B9 | 0.532 enrichment R
B10 | 0.348 enrichment R
B11 | 5.99 enrichment R
B12 | 1.93 enrichment R
B13 | 7.31 enrichment R
B14 | 213 enrichment R
B15 | 9 enrichment R
B16 | 0.561 enrichment R
B17 | 0.492 enrichment R
B18 | 0.733 enrichment R
B19 | 1.09 enrichment R
